{
  "source": "PubChem BioAssay",
  "note": "Active and inactive are the calls of the source.",
  "data": [
    {"system": "not listed separately", "assay": "modulators of S6 phosphorylation in cells, primary screen, cell-based, A549, cytoblot, luminescence, serum-stimulated (AID 1158);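 note: serum-stimulated A549 lung adenocarcinoma cells; signal is phosphorylated S6 detected by cytoblot immunostaining with HRP secondary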", "settings": "A549 phospho-S6 cytoblot, 5 h, higher = more signal", "values": [
      {"smiles": "CCOC(=O)C[C@H]1[C@H](OC(=O)Cc2ccc3c(c2)OCO3)[C@@H](NC(=O)c2ccc3ccccc3c2)c2cc(OCCCO)ccc2N1C(=O)c1ccccc1", "z-score": 0.0043},
      {"smiles": "CN(C)C(=O)[C@]1(Cc2ccccc2N=[N+]=[N-])N=C(c2ccc(OCCCO)cc2)O[C@@H]1c1ccccc1", "z-score": 1.38},
      {"smiles": "COC(=O)c1c(CC[C@@H](CO)NC(=O)N[C@@H](C)Cn2cc(C3(O)CCCCC3)nn2)oc(C(C)=O)c1C(=O)OC", "z-score": 0.813},
      {"smiles": "O=C1C2C=CC(C(O)c3ccc(F)cc3)N(Nc3ccccc3F)C2C(=O)N1c1ccccc1", "note": "(stereo not drawn)", "z-score": -1.06},
      {"smiles": "O=C(c1ccccc1)N1Cc2ccccc2[C@@H]2OC(c3ccc(OCCCO)cc3)=N[C@]2(Cc2ccccc2)C1=O", "z-score": -0.118},
      {"smiles": "C=C(COC)/C(=C/C[C@H](OC(=O)c1ccncc1)c1ccc(OCCO)cc1)c1cnc2ccccc2c1", "z-score": 0.123},
      {"smiles": "COCCOC(=O)N1C(=O)[C@@]2(c3cc(C#CCNC(N)=O)ccc31)[C@H](C(=O)NC[C@H](O)c1ccccc1)[C@H]1C(=O)O[C@H](c3ccccc3)[C@H](c3ccccc3)N1[C@@H]2c1ccccc1OCCO", "z-score": 0.239},
      {"smiles": "COc1ccc([C@H]2C[C@H]3C(Br)=C[C@@H]2C(=O)[C@]32CO2)cc1", "z-score": -0.288},
      {"smiles": "C=CCOC(=O)[C@@H]1[C@H]2C(=O)O[C@H](c3ccccc3)[C@H](c3ccccc3)N2[C@H](c2ccc(OCCOC(=O)[C@@H]3C[C@@H]4C(=O)N[C@@H](Cc5ccccc5)C(=O)N4[C@@H]3c3ccc(O)cc3)cc2)[C@@]12C(=O)Nc1ccc(I)cc12", "z-score": 0.572},
      {"smiles": "O=C1OCC=C[C@H]2OC34C=CCN(c5ccc6ccccc6c5)C(=O)[C@H]3N(CCCCCCO)C(=O)[C@@H]4[C@@H]12", "note": "(stereo partly drawn)", "z-score": -0.482},
      {"smiles": "[N-]=[N+]=Nc1ccccc1C[C@]1(C(N)=O)N=C(c2ccc(OCCCO)cc2)O[C@H]1c1ccccc1", "z-score": 0.176},
      {"smiles": "O=C1OCCC/C=C\\[C@H]2OC34C=CCN(Cn5nnc6ccccc65)C(=O)[C@H]3N(CCO)C(=O)[C@@H]4C12", "note": "(stereo partly drawn)", "z-score": 1.64},
      {"smiles": "COc1cc2c(cc1OC)CN(C(=O)[C@H]1[C@@H]3C(=O)O[C@@H](c4ccccc4)[C@@H](c4ccccc4)N3[C@@H](c3ccc(O)cc3)[C@]13C(=O)Nc1ccc(C#CC4=CCCCC4)cc13)CC2", "z-score": -0.226},
      {"smiles": "Cc1ccc(S[C@]2(C(=O)NCC(C)C)CC(=O)N(Cc3cc(C(F)(F)F)cc(C(F)(F)F)c3)[C@@H]2c2ccc(CO)cc2I)cc1", "z-score": -0.301},
      {"smiles": "CCCC[C@@H]1C[C@H]1[C@@H](NC(=O)c1ccco1)c1ccc(C(=O)OC)cc1", "z-score": -0.0467},
      {"smiles": "O=C1O[C@H](c2ccccc2)[C@H](c2ccccc2)N2[C@H]1[C@@H](C(=O)O)[C@]1(C(=O)Nc3ccc(C#CC4=CCCCC4)cc31)[C@H]2c1ccccc1OCCO", "z-score": 0.296},
      {"smiles": "CC(=O)N1Cc2ccccc2C[C@@]2(COC(c3ccc(OCCCO)cc3)=N2)C1=O", "z-score": 2.28}
    ]},
    {"target": "NADPH oxidase 2 (Homo sapiens) (UniProt P04839)", "sequence (P04839 whole entry, looked up)": "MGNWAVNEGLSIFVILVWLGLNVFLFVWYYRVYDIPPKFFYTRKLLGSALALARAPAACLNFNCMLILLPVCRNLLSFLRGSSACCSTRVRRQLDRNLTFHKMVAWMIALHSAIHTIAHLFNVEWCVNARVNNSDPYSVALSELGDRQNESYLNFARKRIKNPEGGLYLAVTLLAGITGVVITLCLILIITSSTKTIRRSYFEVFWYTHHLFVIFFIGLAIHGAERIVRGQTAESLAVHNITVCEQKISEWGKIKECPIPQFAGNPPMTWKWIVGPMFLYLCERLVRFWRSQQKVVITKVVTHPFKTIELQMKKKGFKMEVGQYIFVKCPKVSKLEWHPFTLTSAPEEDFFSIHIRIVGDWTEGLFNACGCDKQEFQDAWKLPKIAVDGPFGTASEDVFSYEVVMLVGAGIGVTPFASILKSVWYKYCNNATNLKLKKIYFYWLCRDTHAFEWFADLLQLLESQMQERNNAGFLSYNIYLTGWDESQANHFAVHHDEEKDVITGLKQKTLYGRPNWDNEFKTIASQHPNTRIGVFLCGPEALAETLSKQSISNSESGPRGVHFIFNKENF", "assay": "NOX2-dependent H2O2 signal modulators, primary screen, NOX inhibitor project, cell-based, HEK293-NOX2, PMA-stimulated, Amplex Red fluorescence (AID 1159); note: test concentration not given here", "settings": "45 min, higher = more signal, called active from +8 up or from −8 down", "values": [
      {"smiles": "C[N+](C)(C)CCCCNC(=O)[C@H]1C[C@H]2C(=O)N[C@@H](Cc3ccccc3)C(=O)N2[C@H]1c1ccc(O)cc1", "z-score": "-2.12 (inactive)"},
      {"smiles": "[N-]=[N+]=NCc1ccccc1C[C@]1(C(=O)N2CCOCC2)N=C(c2ccc(OCCCO)cc2)O[C@H]1c1ccccc1N=[N+]=[N-]", "z-score": "-6.05 (inactive)"},
      {"smiles": "CC(=O)NCCCC[C@@H]1NC(=O)[C@@H]2C[C@H](C(=O)NCCCCN(C)C)[C@H](c3cccc(OCCO)c3)N2C1=O", "z-score": "-0.0869 (inactive)"},
      {"smiles": "COc1ccc(C(O)C2C=CC3C(=O)N(c4ccccc4)C(=O)C3N2Nc2ccc(C(C)C)cc2)cc1OCc1ccccc1", "note": "(stereo not drawn)", "z-score": "0.506 (inactive)"},
      {"smiles": "[N-]=[N+]=Nc1ccccc1[C@H]1OC(c2ccc(OCCCO)cc2)=N[C@@]1(Cc1ccccc1)C(=O)O", "z-score": "-0.0311 (inactive)"},
      {"smiles": "O=C(NCc1ccccc1)[C@@]1(Cc2ccccc2)N=C(c2ccc(OCCCO)cc2)O[C@H]1c1ccccc1", "z-score": "-1.28 (inactive)"},
      {"smiles": "CCOC1=C2C(CN(S(=O)(=O)c3ccc(C)cc3)C2c2ccc(C)cc2)C2C(=O)N(c3ccccc3)C(=O)C2C1", "note": "(stereo not drawn)", "z-score": "1.12 (inactive)"},
      {"smiles": "CCOC(=O)C[C@H]1[C@H](OC(=O)c2ccc(C(=O)c3ccccc3)cc2)[C@@H](NC(=O)c2ccc(-c3ccccc3)cc2)c2cc(OCCCO)ccc2N1C(=O)c1ccccc1", "z-score": "0.788 (inactive)"},
      {"smiles": "COCCOC(=O)N1C(=O)[C@@]2(c3cc(C#Cc4ccc(OC)cc4)ccc31)[C@H](c1ccc(O)cc1)N1[C@H](c3ccccc3)[C@H](c3ccccc3)OC(=O)[C@H]1[C@@H]2C(=O)NC[C@H](O)c1ccccc1", "z-score": "1.07 (inactive)"},
      {"smiles": "COc1ccc(C(=O)O[C@H]2CC[C@]3(C)C4=C(CCC3C2(C)C)[C@]2(C)CC[C@H]([C@H](C)CCCC(C)C)[C@@]2(C)CC4)cc1", "note": "(stereo partly drawn)", "z-score": "-0.13 (inactive)"},
      {"smiles": "COc1ccc(C(=O)Nc2ccc(CN3C(=O)[C@@]4(O[C@@H](CCn5cc([C@H](O)c6ccccc6)nn5)[C@H]([Si](C)(C)c5ccc(OC)cc5)[C@H]4C)c4ccccc43)cc2)cc1", "z-score": "0.295 (inactive)"},
      {"smiles": "O=C1c2ccccc2[C@@]2(Cc3ccccc3N(CCN3CCOCC3)C2=O)[C@H](c2ccc(CO)cc2)N1Cc1ccccc1", "z-score": "0.0706 (inactive)"},
      {"smiles": "CC[C@@H]1C=C(C(=O)O)[C@H](c2ccco2)N1S(=O)(=O)c1ccc(C)cc1", "z-score": "0.152 (inactive)"},
      {"smiles": "O=C1OCCC/C=C\\[C@H]2OC34C=CCN(CCN5CCOCC5)C(=O)[C@H]3N(CCCO)C(=O)[C@@H]4C12", "note": "(stereo partly drawn)", "z-score": "1.18 (inactive)"},
      {"smiles": "COC(=O)[C@@]1(Cc2ccccc2)[C@H]2c3cc(C(=O)N4CCCC4)n(Cc4nc5ccccc5[nH]4)c3C[C@H]2CN1C(=O)c1ccccc1", "z-score": "0.311 (inactive)"},
      {"smiles": "CC(C)c1ccc(NN2C(C(O)C(c3ccccc3)c3ccccc3)C=CC3C(=O)N(c4ccccc4)C(=O)C32)cc1", "note": "(stereo not drawn)", "z-score": "-1 (inactive)"},
      {"smiles": "C#CCN(Cc1ccccc1Br)C(/C=C/c1ccccc1)CO", "note": "(stereo not drawn)", "z-score": "0.28 (inactive)"},
      {"smiles": "O=C1C2C=CC(C(O)c3c(F)cccc3Cl)N(Nc3ccccc3)C2C(=O)N1c1ccccc1", "note": "(stereo not drawn)", "z-score": "-1.69 (inactive)"},
      {"smiles": "NC(=O)[C@@H]1[C@H]2C(=O)O[C@H](c3ccccc3)[C@H](c3ccccc3)N2[C@H](c2ccc(O)cc2)[C@@]12C(=O)Nc1ccc(C#CC3(O)CCCCCC3)cc12", "z-score": "0.834 (inactive)"},
      {"smiles": "CCOC(=O)C[C@H]1[C@H](OC(=O)Cc2ccc3c(c2)OCO3)[C@@H](NC(=O)c2ccc3ccccc3c2)c2cc(OCCCO)ccc2N1C(=O)c1ccccc1", "z-score": "-0.363 (inactive)"},
      {"smiles": "CN(C)C(=O)[C@]1(Cc2ccccc2N=[N+]=[N-])N=C(c2ccc(OCCCO)cc2)O[C@@H]1c1ccccc1", "z-score": "-0.906 (inactive)"},
      {"smiles": "COC(=O)c1c(CC[C@@H](CO)NC(=O)N[C@@H](C)Cn2cc(C3(O)CCCCC3)nn2)oc(C(C)=O)c1C(=O)OC", "z-score": "-6.12 (inactive)"},
      {"smiles": "O=C1C2C=CC(C(O)c3ccc(F)cc3)N(Nc3ccccc3F)C2C(=O)N1c1ccccc1", "note": "(stereo not drawn)", "z-score": "-2.22 (inactive)"},
      {"smiles": "O=C(c1ccccc1)N1Cc2ccccc2[C@@H]2OC(c3ccc(OCCCO)cc3)=N[C@]2(Cc2ccccc2)C1=O", "z-score": "-0.893 (inactive)"},
      {"smiles": "C=C(COC)/C(=C/C[C@H](OC(=O)c1ccncc1)c1ccc(OCCO)cc1)c1cnc2ccccc2c1", "z-score": "-0.294 (inactive)"},
      {"smiles": "COCCOC(=O)N1C(=O)[C@@]2(c3cc(C#CCNC(N)=O)ccc31)[C@H](C(=O)NC[C@H](O)c1ccccc1)[C@H]1C(=O)O[C@H](c3ccccc3)[C@H](c3ccccc3)N1[C@@H]2c1ccccc1OCCO", "z-score": "1.91 (inactive)"},
      {"smiles": "COc1ccc([C@H]2C[C@H]3C(Br)=C[C@@H]2C(=O)[C@]32CO2)cc1", "z-score": "-0.0817 (inactive)"},
      {"smiles": "C=CCOC(=O)[C@@H]1[C@H]2C(=O)O[C@H](c3ccccc3)[C@H](c3ccccc3)N2[C@H](c2ccc(OCCOC(=O)[C@@H]3C[C@@H]4C(=O)N[C@@H](Cc5ccccc5)C(=O)N4[C@@H]3c3ccc(O)cc3)cc2)[C@@]12C(=O)Nc1ccc(I)cc12", "z-score": "0.715 (inactive)"},
      {"smiles": "O=C1OCC=C[C@H]2OC34C=CCN(c5ccc6ccccc6c5)C(=O)[C@H]3N(CCCCCCO)C(=O)[C@@H]4[C@@H]12", "note": "(stereo partly drawn)", "z-score": "1.36 (inactive)"},
      {"smiles": "[N-]=[N+]=Nc1ccccc1C[C@]1(C(N)=O)N=C(c2ccc(OCCCO)cc2)O[C@H]1c1ccccc1", "z-score": "0.631 (inactive)"},
      {"smiles": "O=C1OCCC/C=C\\[C@H]2OC34C=CCN(Cn5nnc6ccccc65)C(=O)[C@H]3N(CCO)C(=O)[C@@H]4C12", "note": "(stereo partly drawn)", "z-score": "1.41 (inactive)"},
      {"smiles": "COc1cc2c(cc1OC)CN(C(=O)[C@H]1[C@@H]3C(=O)O[C@@H](c4ccccc4)[C@@H](c4ccccc4)N3[C@@H](c3ccc(O)cc3)[C@]13C(=O)Nc1ccc(C#CC4=CCCCC4)cc13)CC2", "z-score": "0.685 (inactive)"},
      {"smiles": "Cc1ccc(S[C@]2(C(=O)NCC(C)C)CC(=O)N(Cc3cc(C(F)(F)F)cc(C(F)(F)F)c3)[C@@H]2c2ccc(CO)cc2I)cc1", "z-score": "2.07 (inactive)"},
      {"smiles": "CCCC[C@@H]1C[C@H]1[C@@H](NC(=O)c1ccco1)c1ccc(C(=O)OC)cc1", "z-score": "-1.55 (inactive)"},
      {"smiles": "O=C1O[C@H](c2ccccc2)[C@H](c2ccccc2)N2[C@H]1[C@@H](C(=O)O)[C@]1(C(=O)Nc3ccc(C#CC4=CCCCC4)cc31)[C@H]2c1ccccc1OCCO", "z-score": "2.51 (inactive)"},
      {"smiles": "CC(=O)N1Cc2ccccc2C[C@@]2(COC(c3ccc(OCCCO)cc3)=N2)C1=O", "z-score": "-1 (inactive)"}
    ]}
  ]
}
